Data as given in PubChem BioAssay (NCATS).
Results filed as inconclusive are left out. Calls of active or inactive are those of the source. Unless noted, the call rests on the fitted dose curve; in most records, active means well fitted curve in the direction sought with a large enough effect; inconclusive means small, poorly fitted or top-dose-only effect, or another doubt; inactive means no such curve, though single readings can be large; an effect the other way counts as inactive or inconclusive.

Columns and labels:
[1] = Cell Viability - BJ (AID 421; calls by dose curve;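 further: potency means the concentration at half of the fitted maximal effect; cells exposed to compound for 40 hours at 37 °C before readout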); settings: BJ fibroblast viability, qHTS
Procedure, shortened: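 Normal human BJ foreskin fibroblasts, 1500/well in complete medium, treated 40 hr at 37 °C. Cellular ATP by CellTiter-Glo luminescence; normalized to DMSO and 100 uM tamoxifen, AC50 from Hill fit.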

[2] = Cell Viability - Jurkat (AID 426;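 active means dose-dependent loss of cell ATP signal giving a full or clear fitted curve, ranked by lower potency value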; further: potency means the concentration at half of the fitted maximal effect); settings: qHTS
Procedure, shortened: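 Cytotoxicity taken as drop in cellular ATP (CellTiter-Glo luminescence, 20 min room temperature) after 40 hr, 37C treatment of 5000 Jurkat Clone E6-1 cells per well; concentration-response fitted with Hill equation for AC50.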

[3] = Cell Viability - Hek293 (AID 427;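 active means compounds whose dose-response curve shows a full or clear partial loss of cell viability, called from curve shape rather than a numeric limit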;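 further: potency means the concentration at half of the fitted maximal effect; cells exposed to compound for 40 hours at 37 °C before reading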); settings: qHTS
Procedure, shortened: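 HEK293 cells in complete medium were exposed to compound for 40 hr at 37 °C, then cellular ATP was read by CellTiter-Glo luminescence. Data were normalized to DMSO (basal) and 100 uM tamoxifen (100% inhibition), and AC50 came from Hill fits.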

[4] = Cell Viability - HepG2 (AID 433; calls by dose curve;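 further: potency means the concentration at half of the fitted maximal effect; potency for ATP loss meaning cytotoxicity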); settings: qHTS
Procedure, shortened: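 HepG2 hepatocellular carcinoma cells (1500/well) were treated with compounds for 40 h at 37 °C in complete medium; intracellular ATP was read by CellTiter-Glo luminescence. Data were normalized to DMSO and 100 uM tamoxifen, and AC50 came from Hill fits.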

[5] = Cell Viability - MRC5 (AID 434; calls by dose curve;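 further: potency means the concentration at half of the fitted maximal effect; potency reflects cytotoxicity seen as loss of intracellular ATP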); settings: MRC5 lung fibroblast viability, qHTS
Procedure, shortened: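 Decrease in intracellular ATP, quantified by luciferase light output, reflects compound toxicity toward MRC5 cells exposed for 40 hr in complete culture medium. Concentration-response curves, scaled between DMSO and 100 uM tamoxifen, gave AC50 values.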

[6] = Cell Viability - SK-N-SH (AID 435; calls by dose curve; further: potency means the concentration at half of the fitted maximal effect); settings: SK-N-SH neuroblastoma cell viability qHTS
Procedure, shortened: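 SK-N-SH human neuroblastoma cells (1500/well) were exposed to compounds in complete medium for 40 h at 37 °C, and intracellular ATP was then measured by CellTiter-Glo luminescence. AC50 was taken from Hill fits, normalized to DMSO and 100 uM tamoxifen.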

[7] = molecular target: Mitogen-activated protein kinase 10 (Mus musculus) (UniProt Q61831); assay: JNK3 AlphaScreen Assay (AID 530; active means well fitted curve in either direction with a large enough effect, not every such curve was filed as active;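 further: kinase came from lysate of stimulated human HepG2 cells; signal reports phosphorylation of biotinylated GST-cJun 1-79 at Ser73 with 10 µM ATP; on the % scale 0 is the no-effect control and ±100 the full control effect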)
Procedure, shortened: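 Phosphorylation of biotinylated GST-cJun(1-79) at Ser73 is measured by AlphaScreen proximity luminescence. Enzyme is JNK3 in HepG2 lysates activated with interleukin-1beta and tumor necrosis factor alpha; ATP is 10 uM final.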

[8] = Cell Viability - NIH 3T3 (AID 541); settings: NIH 3T3 cell viability, qHTS; activity change, negative = cytotoxicity: at 92.2 µM (top of the series);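 further: plate controls were DMSO alone for no effect and tamoxifen positive control for full effect; nearly all actives have a fitted effect of over 25% in size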
Procedure, shortened: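 Intracellular ATP (CellTiter-Glo luminescence, 20 min at room temperature) measured after 40 hr compound exposure at 37 °C of 1000 NIH 3T3 mouse fibroblasts/well in complete medium; AC50 derived by Hill-equation modelling of qHTS concentration-response curves.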

[9] = Cell Viability - H-4-II-E (AID 543); further: on the % scale 0 is the no-effect control and ±100 the full control effect; nearly all actives have a fitted effect of over 35% in size
Procedure, shortened: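 CellTiter-Glo luminescence (intracellular ATP) measured after 40 h compound exposure at 37 °C in H-4-II-E rat hepatoma cells seeded at 1500/well. Values are AC50s fitted with the standard Hill equation.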

[10] = Cell Viability - SH-SY5Y (AID 544); further: nearly all actives have a fitted effect of over 55% in size
Procedure, shortened: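 Cytotoxicity measured via ATP-dependent luciferase luminescence (CellTiter-Glo) following 40 h, 37 °C exposure of 1500 SH-SY5Y cells per well. Concentration-response data were fitted with the standard Hill equation to give AC50.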

[11] = Cell Viability - Renal Proximal Tubule (AID 545); settings: renal proximal tubule cells viability, primary cells of rat origin; at 91.7 µM (top of the series); further: nearly all actives have a fitted effect of over 40% in size
Procedure, shortened: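 Primary rat renal proximal tubule cells (1000/well) were treated with compounds for 40 hr at 37 °C in complete medium. Intracellular ATP was measured by CellTiter-Glo luminescence, and AC50 values came from Hill-equation fits of concentration-response data.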

[12] = Cell Viability - Mesenchymal (AID 546); settings: mesenchymal cells viability, qHTS; activity change, negative = cytotoxicity: at 91.7 µM (top of the series);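 further: cells exposed to compound for 40 hours before reading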
Procedure, shortened: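 In this qHTS cytotoxicity format, glomerulus-derived human mesenchymal kidney cells received compound for 40 hr, then luciferase-based ATP quantitation. Concentration-response data were fitted with the Hill equation.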

[13] = Cellular Toxicity (caspase-3) Jurkat (AID 655); settings: Jurkat caspase-3 activation, luminescence, DMSO = 0%, tamoxifen = 100%; at 92.2 µM (top of the series);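 further: cells exposed to compound for 16 h at 37 °C before reading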
Procedure, shortened: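 Jurkat cells (5000/well) in complete medium were treated with compounds for 16 hr at 37 °C, then Caspase-Glo 3/7 luminescence was read after 20 min at room temperature. Data normalized to DMSO (basal) and 100 uM tamoxifen (100%); AC50 from Hill fit.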

[14] = Cellular Toxicity (caspase-3) HUV-EC-C (AID 656)
Procedure, shortened: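 HUV-EC-C endothelial cells, 1000/well, were pre-incubated 5 hr at 37°C, then exposed to compounds for 16 hr at 37°C. Caspase-Glo 3/7 luminescence was read after 20 min at room temperature. AC50 came from Hill fits, normalized to DMSO and 100 uM tamoxifen.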

[15] = Cellular Toxicity (caspase-3) SHSY5Y (AID 657)
Procedure, shortened: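 SH-SY5Y human neuroblastoma cells (1500/well) were treated with compounds for 16 h at 37 °C, then Caspase-Glo 3/7 luminescence was read after 1 h at room temperature. Data normalized to DMSO and 10 uM staurosporine; AC50 from Hill fits.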

[16] = Cellular Toxicity (caspase-3) BJ (AID 658);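 further: 0% = DMSO basal and 100% = 10 µM staurosporine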
Procedure, shortened: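 Plated BJ cells (1000/well) rested 5 hr, received compound for 16 hr at 37 °C, then Caspase-Glo 3/7 reagent for 1 hr at room temperature before luminescence reading.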

[17] = Cellular Toxicity (caspase-3) MRC-5 (AID 659);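 further: 0% = DMSO basal and 100% = 10 µM staurosporine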
Procedure, shortened: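 Apoptosis readout in MRC-5 cells: luciferase light generated after caspase 3/7 cleaves a peptide-aminoluciferin substrate, measured post 16 hr compound incubation at 37 °C.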

[18] = Cellular Toxicity (caspase-3) Mesangial (AID 660);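 further: combined caspase 3 and 7 activity read by Caspase-Glo luminescence; cells exposed to compound for 16 h before the caspase read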
Procedure, shortened: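 Caspase 3/7 activation measured by Caspase-Glo 3/7 luminescence (20 min, room temperature) following 16 h exposure of mesangial cells (1000/well); AC50 from Hill-equation fit, normalized to DMSO and 100 uM tamoxifen.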

[19] = Cellular Toxicity (caspase-3) SK-N-SH (AID 661);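 further: 0% = DMSO basal and 100% = 10 µM staurosporine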
Procedure, shortened: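 Caspase 3/7 activation was read by luminogenic substrate cleavage after 16 hour treatment of SK-N-SH cells. Signal was scaled between DMSO and 10 uM staurosporine, and concentration-response data were fitted with the Hill equation for AC50.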

[20] = Cellular Toxicity (caspase-3) H-4-II-E (AID 663); settings: Potency: caspase-3 activation;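 further: cells exposed to compound for 16 hr before readout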
Procedure, shortened: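 Caspase 3/7 activation measured in H-4-II-E cells in complete culture medium after 16 hr treatment at 37 °C, using luciferase-coupled substrate readout; AC50 values come from Hill-equation fits of normalized concentration-response data.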

[21] = Cellular Toxicity (caspase-3) Hek293 (AID 664);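 further: cells exposed to compound for 16 h at 37 °C before readout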
Procedure, shortened: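 Concentration-response qHTS: caspase 3/7 activation measured by luminescent aminoluciferin substrate cleavage after 16 h compound exposure of Hek 293 cells. AC50 from Hill equation, with DMSO as basal and 100 uM tamoxifen as 100%.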

[22] = Cellular Toxicity (caspase-3) N2a (AID 665);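 further: compound exposure lasted 16 h at 37 °C before readout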
Procedure, shortened: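 Caspase-3/7 activation measured as luminescence from Caspase-Glo reagent (1 h, room temperature) after 16 h compound exposure of mouse N2a cells. AC50 values from Hill-equation concentration-response, scaled between DMSO and 10 uM staurosporine.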

O=C(/C=C/c1ccc(O)c(O)c1)O[C@@H](C(=O)O)[C@@H](OC(=O)/C=C/c1ccc(O)c(O)c1)C(=O)O
inactive: Potency [1] > 92 µM | Potency [2] > 92 µM | Potency [3] > 92 µM | Potency [4] > 92 µM | Potency [5] > 92 µM | Potency [6] > 92 µM | Potency [7] | Potency [8] | Potency [9] | Potency [10] | activity change, negative = cytotoxicity [11] -5.23% | activity change, negative = cytotoxicity [12] 11% | caspase-3 activation [13] 1.83% | outcome [14] | outcome [15] | outcome [16] | outcome [17] | outcome [18] | outcome [19] | Potency [20] | outcome [21] | outcome [22]
